# Screening data deposited in PubChem by National Center for Advancing Translational Sciences (NCATS).
# FLuc modulator = counter-screen for miR-21 project: firefly luciferase inhibitors or activators; P08659; purified FLuc, Km substrates, luminescence inhibition; Potency, µM (highest dose often 57.5 µM), for the others: at the highest dose activity change, negative = inhibition, hits mostly inhibitors; 360,000 tested, 6.9% active; AID 588342;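 further: plate controls were vehicle for no effect and reference inhibitor for full effect; nearly all actives have a fitted effect of over 55% in size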
# Target sequence (P08659 whole entry, looked up): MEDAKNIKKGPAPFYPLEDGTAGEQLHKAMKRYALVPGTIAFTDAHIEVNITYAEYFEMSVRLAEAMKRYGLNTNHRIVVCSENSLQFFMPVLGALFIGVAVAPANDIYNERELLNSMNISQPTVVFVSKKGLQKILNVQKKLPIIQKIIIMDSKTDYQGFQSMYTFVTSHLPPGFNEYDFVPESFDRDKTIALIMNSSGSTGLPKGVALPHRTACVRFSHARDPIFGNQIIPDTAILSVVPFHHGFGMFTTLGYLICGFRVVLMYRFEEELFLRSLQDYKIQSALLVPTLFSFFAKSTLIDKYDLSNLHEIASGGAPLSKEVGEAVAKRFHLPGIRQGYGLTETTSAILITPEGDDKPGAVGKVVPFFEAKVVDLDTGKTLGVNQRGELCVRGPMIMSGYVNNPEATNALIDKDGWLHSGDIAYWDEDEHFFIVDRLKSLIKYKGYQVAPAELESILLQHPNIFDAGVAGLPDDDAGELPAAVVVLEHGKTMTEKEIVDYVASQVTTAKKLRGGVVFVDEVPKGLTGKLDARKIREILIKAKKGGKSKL
#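 Biochemical qHTS of compounds, final roughly 60 µM downward over six points, against 10 nM purified firefly luciferase using Km concentrations of substrates (10 uM D-luciferin, 10 uM ATP) in Tris acetate pH 7.5 buffer; luminescence output.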
# SMN2 splice enh = SMN2 splice variant enhancement. HEK293 SMN2-luciferase splicing reporter, luminescence, 30-36 h. Potency, µM (doses to about 46.1 µM), inactives show at the top dose activity change, positive = activation, most hits filed as activators. 210,000 tested, 2.8% active. AID 1458; further: % of control where 0% means no effect; nearly all actives have a fitted effect of over 55% in size
#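 HEK293 cells carry an SMN2 minigene-luciferase reporter in which exon 7 inclusion puts luciferase in frame. Cells were seeded at 2000 cells/well, attached for 10-12 hours, then exposed to compounds for 30-36 hours at 37C before ONE-Glo luminescence.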
# Luc counter = Kinase-Glo luciferase inhibition (counter-screen) | Q27757 | Kinase-Glo luciferase, ATP luminescence, 8 min | Potency, µM (doses to about 38.3 µM), for inactives: top-dose activity change, negative = inhibition, usual class: inhibitors | 200,000 tested, 0.28% active | AID 1379; further: on the % scale 0 is the no-effect control and ±100 the full control effect; nearly all actives have a fitted effect of over 60% in size
#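 Inhibition of Kinase-Glo luciferase light generation was assessed at 10 uM ATP in pH 7.2 imidazole buffer, with luminescence measured after eight minutes at ambient temperature.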
# Rab9 promoter act = Rab9 promoter activation; Huh7 Rab9 promoter-luciferase reporter, luminescence, 24 h; Potency, µM (highest dose often 9.22 µM), inactives show at the highest dose activation, negative = inhibition, actives largely listed as activators; 320,000 tested, 2.8% active; further: % of control where 0% means no effect; nearly all actives have a fitted effect of over 60% in size
#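 Cell-based reporter: Huh7 stable for Rab9 promoter-driven luciferase, plated in reduced-serum medium with 10% FBS at 1500 cells/well, compound-treated 24 h at 37 °C, luminescence read after 10 min reagent.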
# ELG1 genotoxic = genotoxicity induction in ELG1-luciferase HEK293T cells; 330,000 tested, 1.3% active; HEK293T ELG1-luciferase reporter, luminescence, 16 h; Potency, µM (titrated, usually from 46 µM), for inactives: at the top dose activity change, positive = activation, most hits filed as activators; further: % of control where 0% means no effect; nearly all actives have a fitted effect of over 60% in size
#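 ELG1-luciferase HEK293T cells, 2,000/well; compound pinned in; 16 hr, 37 °C, 5% CO2; ONE-Glo, 30 min RT; luminescence on CCD imager.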
# NPC1 promoter act = activators of NPC1 promoter; 320,000 tested, 2.4% active; Huh7 NPC1 promoter luciferase reporter, 24 h; Potency, µM (titrated, usually from 9.22 µM), inactives show top-dose activation, usual class: activators; further: % of control where 0% means no effect; nearly all actives have a fitted effect of over 60% in size
#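 Compounds in DMSO were transferred onto Huh7 NPC1-luciferase reporter cells pre-incubated 2 h; after 24 h at 37 °C, Amplite reagent was dispensed and luminescence recorded 10 min later.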
# * = called active by the depositor; u = inconclusive; x = no result given; [ ] = another dose, or the depositor's remark. Most compounds without a hit are left out; they make up all but 7.5% or so of the library. The call rests on the fitted dose curve; in most records, active means well fitted curve in the direction sought with a large enough effect; inconclusive means small, poorly fitted or top-dose-only effect, or another doubt; inactive means no such curve, though single readings can be large; an effect the other way counts as inactive or inconclusive. Potency means the concentration at half of the fitted maximal effect.
SMILES,FLuc modulator,SMN2 splice enh,Luc counter,Rab9 promoter act,ELG1 genotoxic,NPC1 promoter act
O=C(NCc1ccccc1F)c1ccc2ccccc2n1,-15%,x,x,0%,4%,3%
CCOC(=O)C1=C(CN2CCN(c3ccc(Cl)cc3)CC2)NC(=O)NC1c1ccc(F)cc1 (stereo not drawn),2%,x,x,x,x,x
O=C(N/C(=C\c1cccc(Br)c1)C(=O)N1CCCCC1)c1ccco1,0%,x,x,1%,-10%,0%
O=C(Nc1nc(-c2ccc(-c3ccccc3)cc2)cs1)C1=COCCO1,u,-21%,-1%,-6%,17%,-2%
O=C(COC(=O)C1CC1)NCCc1ccc(Cl)cc1,1%,x,x,2%,1%,0%
O=C1S/C(=C\C=C\c2ccco2)C(=O)N1c1ccc(O)cc1,15µM*,23%,-1%,u,u,26%
COc1c(Cl)cc(Cl)cc1C(=O)Nc1ccc(CN2CCOCC2)cc1,-15%,x,x,-7%,-2%,2%
COC(=O)Cc1csc(Nc2ccccc2Cl)n1,19µM*,u,-1%,3.5µM*,u,u
COc1ccc(N2C(=O)C(C)C(Cc3ccc(C)cc3)C2=O)cc1 (stereo not drawn),-1%,x,x,13%,-1%,12%
COc1cc(/C=N/NC(=Nc2ccc(C)cc2)c2nc3ccccc3s2)ccc1O,2.7µM*,-9%,-6%,u,2.6µM*,28%
Cc1ccc(NC(=S)N2CCCC(O)C2)cc1 (stereo not drawn),17µM*,u,1%,25%,u,3%
COc1cc(Br)c(/C=C/c2ccc3cccc(O)c3n2)cc1OC,u,x,x,-3%[1.84 µM],u,17%
COC(=O)c1c(NC(=O)/C(C#N)=C/c2ccccc2)sc2c1CCC2,-2%,-5%,x,x,x,x
Cc1ccc(-c2noc(-c3cccs3)n2)cc1,0.6µM*,13µM*,u,0.79µM*,0.65µM*,2.8µM*
Cc1cc(-c2ccccc2)nc(N/N=C/c2ccccc2)n1,6.7µM*,x,x,u,17%,u
CCOCCCn1c(SCC(=O)Nc2cc(C)ccc2C)nc2c(oc3ccccc32)c1=O,-1%,6%,x,x,x,x
O=C(Nc1nccs1)c1ccc(COc2ccc(Cl)cc2)o1,u,-4%,0%,x,x,x
Cc1cc(C)cc(-n2c(SCC(=O)NC3CCCCC3)nc3c([nH]c4ccccc43)c2=O)c1,0%,x,x,x,x,x
CN(C)c1ccc(N=Nc2ccccc2C(=O)OCC(=O)N(C)C2CCCCC2)cc1,1.1µM*,u,-3%,u,0%,26%
Cc1cc(N/N=C2/CCCc3ccccc32)nc2ccccc12,7.6µM*,-4%,-2%,u,-5%,29%
FC(F)Oc1ccccc1/C=N/Nc1nc2ccccc2o1,u,x,x,4µM*,19%,u
O=C(Nc1cccc(S(=O)(=O)N2CCOCC2)c1)c1ccc2c(=O)n3c(nc2c1)CCCCC3,u,-68%,-2%,-9%,-18%,-10%
Cc1nnc(SCC2=C(C(=O)O)N3C(=O)C(NC(=O)Cn4cnnn4)[C@@H]3SC2)s1 (stereo partly drawn),x,-8%,-1%,x,x,x
CCN1CCN(C(=O)c2c(C)nn(-c3ccc(F)cc3)c2-n2cccc2)CC1,-5%,x,x,x,x,x
Clc1ccccc1Nc1nc2ccccc2o1,1.7µM*,x,x,0.79µM*,u,u
SMILES,FLuc modulator,SMN2 splice enh,Luc counter,Rab9 promoter act,ELG1 genotoxic,NPC1 promoter act
COc1ccc(-c2noc(CN(C)C3CCOCC3)n2)cc1,1%,x,2%,2%,9%,1%
O=C(Nc1ccc2c(c1)OCCO2)c1ccc(Cl)c(S(=O)(=O)N2CCOCC2)c1,u,-38%,-3%,8%,-3%,5%
Cc1nc2c(sc3nc4c(cc32)COC(C)(C)C4)c(=O)n1CC(=O)NCc1ccco1,8.5µM*,13µM*,-10%,u,u,-7%
CCn1c(C(=O)NCc2ccc(OC(C)C)cc2)cc2oc3ccccc3c21,-9%,u,x,x,x,x
Cc1ccccc1Nc1nc(-c2sc(NC(=O)c3ccco3)nc2C)cs1,u,-6%,-1%,1%,-2%,0%
CC(C)(C)C(CO)NC(=O)c1ccc[nH]1 (stereo not drawn),-2%,x,x,0%,3%,-3%
Cc1ccc(Cl)cc1NC(c1ccc(F)cc1)c1nnc(-c2ccccc2)o1 (stereo not drawn),-15%,x,x,x,x,x
COc1cccc2sc3cc(C#Cc4ccccn4)ccc3c(=O)c12,x,x,x,x,8%,x
Cc1ccc(C2=N/C(=C/N3CCOCC3)C(=O)O2)cc1,12µM*,11µM*,-4%,3.5µM*,16µM*,u
CN=c1scc(-c2ccc(OC)cc2)n1/N=C(\C)c1cccnc1,12µM*,-21%,3%,1%,-2%,14%
COc1ccc(-c2cc(C(=O)Nc3ccc(O)cc3)c3ccccc3n2)cc1OC,5.4µM*,x,x,29%,0%,11%
Cc1ccc(CNC(=O)c2sc3nc(-c4ccccc4)cn3c2C)cc1,-2%,x,x,x,x,x
CCCN1CCN(c2nnc(-n3cccc3C(=O)Nc3ccccc3C(F)(F)F)s2)CC1,-1%,x,x,x,x,x
CCCN1C(=O)c2cc(C(=O)NC3CCCCCC3)ccc2C1O (stereo not drawn),13µM*,10µM*,2%,2.2µM*,9.2µM*,2µM*
Cn1c(=O)[nH]c(=O)c2c1nc(SCC(N)=O)n2Cc1cccc(Br)c1,1%,x,x,-8%,21µM*,2%
COc1ccc(N2CCN(C(=O)c3ccc4nc(N5CCCCC5)sc4c3)CC2)cc1,u,-6%,1%,16%,23µM*,15%
CCOc1ccc2nc(NS(=O)(=O)c3cccs3)sc2c1,u,x,x,8%,1%,-2%
Fc1ccccc1Cn1nnc(-c2ccc3c(c2)OCO3)n1,2.1µM*,13µM*,-3%,1.1µM*,u,2µM*
O=C(NCc1ccccc1Cl)c1ccc(CSCc2cccc(F)c2)o1,-18%,x,x,x,x,x
COc1ccc2c(Cl)c(C(=O)NC3CCS(=O)(=O)C3)sc2c1 (stereo not drawn),-17%,2%,2%,26%,15%,u
N#Cc1ccc(Cn2ccnc2C(=O)Nc2ccccc2)cc1,u,-7%,-7%,6%,8%,4%
COc1ccccc1NC(=O)CSc1nnc(NC(=O)C2CC2)s1,u,x,x,2%,3%,-2%
Cc1c(C(=O)N2c3ccccc3CC2C)oc2ccccc12 (stereo not drawn),4.8µM*,x,x,2.8µM*,u,24%
O=C(O)CC(C(=O)O)N1C(=O)/C(=C/C=C/c2ccco2)SC1=S (stereo not drawn),12µM*,x,x,0%,-1%,-1%
CCOC(=O)c1ccc2nc(C)cc(Nc3ccc(OC(C)C)cc3)c2c1,4%,-23%,x,x,x,x
Cc1nc(C)c(CCNS(=O)(=O)c2ccc(C)c(C)c2)s1,-3%,x,x,x,x,x
